HTR5A inv ctr: inverse agonist of human HTR5A in OPRM1-OPRD1 counter-screen; P47898; HTR5A cell line, luminescence, inverse agonism; inhibition, % at 9.3 µM; 340,000 tested, 0.083% active; AID 504634; in the data active = inhibition mostly above about 23%, no sharp cut-off; inactive = mostly below about 18%;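 note: 0% = cells with DMSO and 100% = no-cell wells with DMSO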
Target sequence (P47898 whole entry, looked up): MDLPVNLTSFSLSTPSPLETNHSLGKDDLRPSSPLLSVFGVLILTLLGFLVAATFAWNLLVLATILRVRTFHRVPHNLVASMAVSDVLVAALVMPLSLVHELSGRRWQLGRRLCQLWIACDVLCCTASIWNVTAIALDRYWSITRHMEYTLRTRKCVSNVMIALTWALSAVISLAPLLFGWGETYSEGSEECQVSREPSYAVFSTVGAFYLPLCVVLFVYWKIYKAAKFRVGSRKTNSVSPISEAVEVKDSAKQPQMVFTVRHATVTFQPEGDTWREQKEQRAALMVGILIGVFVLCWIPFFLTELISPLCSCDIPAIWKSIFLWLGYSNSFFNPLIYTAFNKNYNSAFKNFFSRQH
HTR5A ag ctr: HTR5A agonism, opioid heterodimer counter-screen; P47898; 340,000 tested, 0.61% active; HTR5A agonist assay, luminescence, cell-based; activation, % at 9.3 µM; in the data active = activation mostly above about 9.5%, no sharp cut-off; inactive = mostly below about 7.6%;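 note: 0% = cells with vehicle only and 100% = reference agonist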
MOR-DOR ag: OPRM1-OPRD1 heterodimerization agonism; P35372+P41143; AID 504326; cells, luminescence; 340,000 tested, 0.3% active; activation, % at 9.3 µM; in the data active = activation above about 18%;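 note: 0% = vehicle-treated cells and 100% = reference agonist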
MOR-DOR inv ag: inverse agonist of human OPRM1-OPRD1 heterodimerization | inhibition, % at 9.3 µM | cell-based MOR-DOR heterodimer luminescence, inverse agonism | 340,000 tested, 0.21% active | AID 504357 | P35372+P41143; in the data active = inhibition above about 22%, passing the limit was not always enough;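 note: 0% = cells with DMSO and 100% = wells without cells with DMSO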
MOR-DOR inv conf: OPRM1-OPRD1 heterodimer inverse agonism, confirmation; shares compounds with MOR-DOR inv ag; cells expressing OPRM1/OPRD1 heterodimer, luminescence; inhibition, % at 9.3 µM; 580 tested, 20% active; AID 504900; in the data active = inhibition above about 32%;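 note: 0% = cells with DMSO and 100% = wells lacking cells with DMSO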
HTR5A inv count: counter-screen for OPRM1-OPRD1 inverse agonists: human HTR5A inverse agonism | shares compounds with MOR-DOR inv ag | HTR5A-expressing cells, luminescence | inhibition, % at 9.3 µM | 580 tested, under 10 active; call rule not given here;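 note: 0% = cells with DMSO and 100% = no-cell wells with DMSO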
* hit, by the source's call; i = inactive; . = not tested or not shown. The list is not random: actives were taken first. Their share in the collection is about 1.1%.

SMILES	HTR5A inv ctr	HTR5A ag ctr	MOR-DOR ag	MOR-DOR inv ag	MOR-DOR inv conf	HTR5A inv count
CC(C)Oc1cccc(C(=O)N/N=C/c2ccoc2)c1	-6.5	0.0	0.2	-1.4	.	.
COCCOC(=O)c1c(C)n(C)c2ccc(OC(=O)N3CCOCC3)cc12	-16.8	1.4	-0.3	1.5	.	.
O=C(COC(=O)c1ccc(OC(F)F)cc1)NCc1cccs1	4.3	-1.7	-1.0	4.0	.	.
NC(=O)CC(NC(=O)Cc1cccc2ccccc12)c1ccc(N2CCN(c3ccccn3)CC2)c([N+](=O)[O-])c1 (centres undefined)	-9.8	2.7	-1.7	10.0	.	.
COCC(C)OC(=O)c1c(N)n(CC(C)C)c2nc3ccccc3nc12 (centres undefined)	3.0	7.6	-11.2	58.5*	36.8*	11.5
CCN(CC)CCn1c2c(c(SCC(=O)Nc3cc(C)cc(C)c3)nc1=O)CCC2	-4.5	6.5	-0.6	4.1	.	.
COc1ccc(N=C2C(=O)Nc3ccc(C)c(Br)c32)cc1	6.1	-1.6	-13.9	69.5*	-51.7	-3.4
CC(C)(C)c1ccc(OCC(=O)NNC(=S)NC(=O)c2ccccc2[N+](=O)[O-])c(Br)c1	16.4	-4.5	-6.3	32.5*	17.0	4.3
Cc1cc(C)cc(NC(=O)CN2CCC(NC(=O)c3ccccc3F)CC2)c1	15.1	-0.3	-2.5	13.6	.	.
CN(C(=O)c1cccc(NC(=O)Cc2ccc(NC(=O)C3CCN(S(=O)(=O)c4cccc([N+](=O)[O-])c4)CC3)cc2)c1)C1CCCCC1	-11.2	3.0	7.5	-35.1	.	.
CCOCCCNC(=O)/C(C#N)=C/c1cc(OC)c(O)c([N+](=O)[O-])c1	10.7	-3.9	-5.4	29.8*	-29.9	10.5
COCCN(C(=O)CSc1nnc(-c2ccccc2F)n1N)c1c(N)n(Cc2ccccc2)c(=O)[nH]c1=O	-21.2	8.3	-7.1	28.8*	-28.1	4.8
Cc1ccc(Cn2c(N)c(S(=O)(=O)c3cccs3)c3nc4ccccc4nc32)cc1	-7.4	2.9	2.3	-12.1	.	.
O=C1Nc2ccccc2C1=Nc1ccc(F)cc1	10.9	-2.8	-10.7	59.2*	23.5	4.2
COC(=O)/C(=C(/F)Sc1cc(C)c(O)c(C)c1)C(F)(F)F	-5.5	-0.3	3.8	-20.5	.	.
O=C(Nc1ccccc1)c1ccc2ccccc2n1	17.4	-3.0	4.6	-23.1	.	.
CC1NC(=S)N(Cc2ccccc2)C1=O (centres undefined)	-0.7	4.5	-6.3	33.0*	-80.5	-34.2
Cc1ccc(OCC(=O)OCC(=O)c2cccc([N+](=O)[O-])c2)cc1C	18.5	-5.1	-7.7	43.8*	-26.5	3.6
Cc1ccc(S(=O)(=O)N2CCN(C(=O)CNC(=O)c3sc4ccccc4c3Cl)CC2)cc1	-10.2	3.7	1.3	-8.0	.	.
COc1cc([N+](=O)[O-])cc2sc(NC(=O)c3c(F)cccc3F)nc12	-5.3	-2.9	-1.2	6.1	.	.
O=C(COC(=O)c1cc2ccccc2oc1=O)c1cccc([N+](=O)[O-])c1	13.0	-1.7	-9.2	47.3*	46.3*	19.2
NC(=O)c1ccc(N=C2C(=O)Nc3ccc([N+](=O)[O-])cc32)cc1	-13.7	4.8	0.1	-0.8	.	.
C=CCNC(=S)N/N=C(\C)c1cc(OC)c(OC)c(OC)c1	9.0	1.1	-3.3	17.0	.	.
O=C(CNC(=O)C1CCCCC1)OCC(=O)c1ccc(F)cc1	0.2	-0.1	-1.4	7.3	.	.
CCC(=O)OCCNc1cc(SCCC(=O)OC)c2nonc2c1[N+](=O)[O-]	6.8	-1.9	-0.5	2.5	.	.
SMILES	HTR5A inv ctr	HTR5A ag ctr	MOR-DOR ag	MOR-DOR inv ag	MOR-DOR inv conf	HTR5A inv count
Cc1ccc(C(=O)COC(=O)CN2C(=O)C3CC=CCC3C2=O)cc1[N+](=O)[O-] (centres undefined)	1.2	-3.5	-9.2	49.9*	47.7*	19.7
Cc1ccc(C(=O)COC(=O)CNC(=O)C(c2ccccc2)c2ccccc2)cc1[N+](=O)[O-]	16.1	-4.6	-11.8	66.3*	41.1*	12.1
O=C(C1=C(Nc2ccccc2)c2ccccc2S(=O)(=O)N1)c1ccccc1	7.2	-3.5	-5.7	31.5*	18.9	13.9
CCOc1ccc2noc3c2c1C(=O)c1ccccc1-3	9.2	-5.0	10.6	-62.6	.	.
CNC(=O)c1nnsc1S(=O)(=O)c1ccc(Cl)cc1	17.4	-6.1	-5.6	32.1*	-9.7	-9.7
c1ccc(C2OC3c4cccc5cccc(c45)C3N2c2ccccc2)cc1 (centres undefined)	9.2	-3.5	-7.6	38.0*	-40.6	-2.3
CCCc1ccc(C(=O)NNc2ccc(F)cc2)cc1	9.9	2.5	-8.5	43.5*	29.3	6.3
Cc1nn(-c2ccccc2)c2c1C(c1ccncc1)C(C#N)=C(N)O2 (centres undefined)	3.4	-1.3	-1.9	9.7	.	.
COc1ccc(CCNC(=O)c2cccnc2Cl)cc1OC	-0.9	-3.3	-0.2	1.1	.	.
O=C(NCC(c1ccc(F)cc1)N1CCOCC1)c1ccco1 (centres undefined)	11.2	-4.6	-1.2	6.3	.	.
O=C(C1=C(O)C(=O)N(CCN2CCOCC2)C1c1ccco1)c1cc2ccccc2o1 (centres undefined)	-3.7	0.9	-6.3	33.6*	-102.0	-40.4
Cc1ccc2c(cnn2C(=O)CCC(=O)NCc2cccc(Cl)c2)c1	-11.8	-3.7	-1.4	7.7	.	.
Nc1c(Cl)ncnc1N/N=C/c1ccnc2ccccc12	-4.6	-3.2	-0.5	2.1	.	.
Cc1ccc(N=C2C(=O)Nc3ccccc32)c(C)c1	13.0	-3.3	-9.8	54.1*	21.3	1.9
CCOC(=O)c1ccccc1OC(=O)NNc1ccccc1	21.5	-6.0	-7.1	37.4*	-18.1	-5.8
CC(=O)Nc1ccc(NC(=O)CCC(=O)OCC(=O)c2ccc(C)c([N+](=O)[O-])c2)cc1	20.6*	-7.7	-11.0	56.8*	36.3*	0.6
O=C(CNC(=O)C1CCCCC1)OCC(=O)c1cccc(Cl)c1	15.7	-6.4	-8.3	35.8*	12.7	-2.3
Nn1c(SCC(=O)Nc2nccs2)nnc1C1CC1	-0.5	1.1	-8.0	26.1	.	.
O=c1c2c3c(sc2n2cnnc2n1Cc1ccccc1)CN(Cc1ccccc1)CC3	22.0	-7.5	-6.2	33.7*	-37.2	-27.0
CN(C)c1ccc(/C=C(\C#N)C(=O)OCC(=O)N(C)C2CCS(=O)(=O)C2)cc1 (centres undefined)	-4.2	1.5	-1.8	7.5	.	.
Cc1ccc(C(=O)OCC(=O)c2ccc(S(=O)(=O)N3CCCCC3)cc2)o1	20.1	-6.7	-8.1	52.5*	i	-10.7
CC(=O)c1cc(CN2CCC(n3nccc3NC(=O)c3ccccc3)CC2)cs1	10.4	-4.3	-4.7	24.0	.	.
Cc1ccc2c(c1)C(=O)C(=O)N2c1ccc(Cl)cc1	24.1	1.2	-10.4	58.0*	14.3	-2.9
COc1ccc(OC)c(N=C2C(=O)Nc3ccccc32)c1	22.1	-8.5	-8.3	41.5*	44.9*	-2.9
CSc1nnc2c(n1)OC1(Nc3ccccc3-2)C(=O)Nc2ccccc21 (centres undefined)	-0.9	-4.8	-10.6	53.0*	-20.8	-6.1
COc1cc(C(=O)Nc2nc(-c3cc(C)ccc3C)c(C)s2)ccc1OCC(=O)Nc1ccc(F)cc1	-11.2	6.8	1.8	-9.4	.	.
CC(NC(=O)CCc1c[nH]c2ccccc12)c1ccccc1 (centres undefined)	6.5	-1.8	-2.0	9.1	.	.
Cn1c(/C=C/c2cccc([N+](=O)[O-])c2)c([N+](=O)[O-])c(=O)n(C)c1=O	13.5	-4.9	-5.7	29.3*	i	3.5
